Results published in PubChem BioAssay (NCATS).
Several values for one entry are separate records, joined by “and”; a condition that tells them apart may be missing. Identical values can stand only once. Results filed as inconclusive are left out. Activity calls are given as the source filed them. Unless noted, calls come from the whole dose curve; as a rule, active = well fitted curve in the direction sought with a large enough effect; inconclusive = small, poorly fitted or top-dose-only effect, or another doubt; inactive = no such curve, though single readings can be large; an effect the other way counts as inactive or inconclusive.

What was measured:
[1] = qHTS for Activators of Parkin Expression: LOPAC Validation Assay (FLuc Reporter) (AID 720573;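 note: 0% = DMSO and 100% = positive control compounds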)
How it was run: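 A neuronal cell line harbouring FLuc and NLuc reporters behind the Parkin promoter was exposed to compounds for 24 h. Firefly luciferase signal, measured after 10 min with detection reagent, was scaled to DMSO and positive-control wells.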

[2] = qHTS assay for small molecule agonists of the antioxidant response element (ARE) signaling pathway measured by Nrf2-dependant transcriptional activity (AID 720636; active = well fitted curve in the direction sought with a large enough effect in the repeat runs; an effect the other way counts as inactive or inconclusive; note: % of control where 0% means no effect)
How it was run: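 ARE-luc HepG2 cells carrying an Nrf2-responsive luciferase reporter were plated in medium with 1% dialyzed FBS, left 6 hr at 37 C to attach, then exposed to compound for 16 hr. Luciferase luminescence was read after ONE-Glo addition.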

[3] = qHTS assay for small molecule agonists of the antioxidant response element (ARE) signaling pathway measured by Nrf2-dependant transcriptional activity - cell viability counter screen (AID 720653; active = well fitted curve in the direction sought with a large enough effect in the repeat runs; an effect the other way counts as inactive or inconclusive; note: % is set by controls: 0 for no effect and ±100 for the full control effect); details: ARE-bla HepG2 viability, CellTiter-Glo ATP luminescence, 16 h; max response: active compounds read low
How it was run: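 Cytotoxicity counter screen: intracellular ATP quantified by CellTiter-Glo luminescence in the same ARE-bla HepG2 plates, after 16 h compound exposure and a 2 h beta-lactamase substrate step.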

[4] = target: T1, Hexokinase-4 (Homo sapiens) + Glucokinase regulatory protein (Homo sapiens) (UniProt P35557+Q14397); assay: qHTS assay for inhibitors of recombinant human GCK-GKRP interaction: ADP-Glo assay (AID 743206);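 note: plate controls were DMSO plus enzyme for no effect and no enzyme for full effect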
How it was run: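 GST-GCK and FLAG-GKRP (15 nM each in the dispensed mix, with 2 uM S6P) react with 0.4 mM ATP and 5 mM glucose (final) in Hepes pH 7.6 for 60 min at room temperature. ADP is measured by ADP-Glo luminescence.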

[5] = target: T1, Hexokinase-4 (Homo sapiens) + Glucokinase regulatory protein (Homo sapiens); assay: qHTS assay for inhibitors of recombinant human GCK-GKRP interaction: HTRF assay (AID 743207);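 note: 0% = DMSO with GCK present and -100% = DMSO wells lacking GCK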
How it was run: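 Steps: dispense GCK–GKRP complex (5 nM each, GST- and FLAG-tagged) with 2 uM S6P; pin in compounds; add XL665/Eu-cryptate-labelled antibodies; incubate 60 min at room temperature; read time-resolved FRET at 665 and 615 nm.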

[6] = qHTS assay for cell viability of HEK293 cells (AID 743288); details: ATP luminescence (CellTiter-Glo), 18 h; max response: active compounds read low; note: nearly all actives have a fitted effect of over 50% in size; note: potency is the fitted concentration of half-maximal effect; for max response: % is set by controls: 0 for no effect and ±100 for the full control effect
How it was run: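 The Tox21 protocol used parental HEK293 cells treated for 18 h at 37 C with compounds delivered by pintool; ATP-coupled luminescence after 30 min at room temperature gave viability.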

[7] = qHTS assay for cell viability of the p53RE-bla HCT-116 cell line (AID 743292); note: % is set by controls: 0 for no effect and ±100 for the full control effect; nearly all actives have a fitted effect of over 55% in size
How it was run: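 CellSensor p53RE-bla HCT-116 cells, 4,000/well, preincubated 5 h at 37 C, then exposed to compounds in DMSO for 16 h at 37 C. Viability read as CellTiter-Glo luminescence (intracellular ATP) after 30 min at room temperature.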

[8] = target: T1, Hexokinase-4 (Homo sapiens) + Glucokinase regulatory protein (Homo sapiens); assay: qHTS assay for inhibitors of recombinant human GCK-GKRP interaction: Diaphorase-coupled assay (AID 743205)
How it was run: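 Inhibitors of the GCK–GKRP complex relieve GKRP suppression of GCK, detected through a G6PDH–diaphorase cascade reducing resazurin. Human GST-GCK and FLAG-GKRP are used at 10 nM with 5 mM glucose and 0.4 mM ATP.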

[9] = qHTS Assay for Identifying Gametocytocidal Compounds (AID 743244);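 note: % is set by controls: 0 for no effect and ±100 for the full control effect; actives lower the fluorescent signal which means gametocytes are killed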; details: P. falciparum 3D7 stage III-V gametocytes, alamarBlue, 72 h; max response: active compounds read low
How it was run: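 Late gametocytes (III–V), P. falciparum 3D7; 72 h drug, then 24 h alamarBlue; resazurin reduction read by fluorescence.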

[10] = qHTS assay for small molecule antagonists of the retinoid-related orphan receptor gamma (ROR-gamma) signaling pathway - cell viability counter screen (AID 720652; active = well fitted curve in the direction sought with a large enough effect in the repeat runs; an effect the other way counts as inactive or inconclusive;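 note: CHO reporter cells with doxycycline-induced ROR-gamma expression; series mostly up to about 92 µM; compound exposure lasted 16 hr before ATP read; % is set by controls: 0 for no effect and ±100 for the full control effect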)
How it was run: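 CHO cells carrying TET-inducible ROR and RORE-luciferase reporter, plated 5 hr, then dosed with compound plus doxycycline. After 16 hr at 37 C, viability read as intracellular ATP by CellTiter-Glo luminescence.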

T1 sequence (P35557 whole entry, looked up): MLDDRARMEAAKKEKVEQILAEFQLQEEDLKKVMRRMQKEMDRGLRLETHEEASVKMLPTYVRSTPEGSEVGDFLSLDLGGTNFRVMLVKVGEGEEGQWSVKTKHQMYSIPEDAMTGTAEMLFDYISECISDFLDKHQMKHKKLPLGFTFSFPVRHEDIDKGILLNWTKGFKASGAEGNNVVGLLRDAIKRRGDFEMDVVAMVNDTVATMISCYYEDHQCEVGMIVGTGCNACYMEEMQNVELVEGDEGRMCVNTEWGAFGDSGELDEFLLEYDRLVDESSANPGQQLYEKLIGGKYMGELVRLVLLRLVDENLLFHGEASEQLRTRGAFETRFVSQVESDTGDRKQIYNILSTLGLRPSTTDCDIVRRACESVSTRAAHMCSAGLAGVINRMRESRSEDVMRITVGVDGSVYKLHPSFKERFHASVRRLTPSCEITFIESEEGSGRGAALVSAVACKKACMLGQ
T1 sequence (Q14397 whole entry, looked up): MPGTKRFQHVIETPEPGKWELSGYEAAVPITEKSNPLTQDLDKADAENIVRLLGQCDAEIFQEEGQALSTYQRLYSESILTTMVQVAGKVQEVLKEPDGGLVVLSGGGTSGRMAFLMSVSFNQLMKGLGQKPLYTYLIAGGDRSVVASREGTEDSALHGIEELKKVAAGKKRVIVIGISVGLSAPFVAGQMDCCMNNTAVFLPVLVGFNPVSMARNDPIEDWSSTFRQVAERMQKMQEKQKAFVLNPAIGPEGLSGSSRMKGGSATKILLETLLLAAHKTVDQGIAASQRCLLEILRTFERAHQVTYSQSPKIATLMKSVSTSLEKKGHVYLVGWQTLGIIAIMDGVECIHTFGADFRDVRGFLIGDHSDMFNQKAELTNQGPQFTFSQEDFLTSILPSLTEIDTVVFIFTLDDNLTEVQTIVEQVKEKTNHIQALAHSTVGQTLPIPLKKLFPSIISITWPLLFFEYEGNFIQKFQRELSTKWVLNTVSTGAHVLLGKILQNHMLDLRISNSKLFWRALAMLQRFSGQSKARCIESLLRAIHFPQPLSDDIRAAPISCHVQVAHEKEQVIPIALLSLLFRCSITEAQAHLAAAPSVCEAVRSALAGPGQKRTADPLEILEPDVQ

COC(=O)[C@H]1[C@H]2C[C@@H]3c4[nH]c5cc(OC)ccc5c4CCN3C[C@H]2C[C@@H](OC(=O)c2cc(OC)c(OC)c(OC)c2)[C@@H]1OC
active: Potency [6] 39.8 µM
inactive: outcome [1] | outcome [2] | max response [3] -16.7% and -9.72% | outcome [4] | Potency [5] | outcome [7]

Nc1ncn([C@@H]2O[C@H](CO)[C@@H](O)[C@H]2O)c(=O)n1
inactive: outcome [1] | outcome [2] | max response [3] -13.9% and 0.747% | outcome [8] | outcome [4] | Potency [5] | max response [9] -3.69% and 12.2% | outcome [7]

O=c1[nH]c(=O)n([C@H]2C[C@H](O)[C@@H](CO)O2)cc1Br
inactive: outcome [1] | outcome [2] | outcome [10] | max response [3] -13.7% | outcome [8] | outcome [4] | Potency [5] | max response [9] 2.92% and 14.4% | max response [6] -7.4% | outcome [7]

CN=C(NC#N)NCCSCc1nc[nH]c1C
inactive: outcome [1] | outcome [2] | outcome [10] | max response [3] 0.359% | outcome [8] | outcome [4] | Potency [5] | max response [9] 2.14% and 13.4% | max response [6] -3.45% | outcome [7]

COCCCC/C(=N\OCCN)c1ccc(C(F)(F)F)cc1
inactive: outcome [1] | outcome [8] | outcome [4] | Potency [5] | max response [9] 20.1%

CC(=O)Nc1nnc(S(N)(=O)=O)s1
inactive: outcome [1] | outcome [2] | max response [3] 1.81% | outcome [8] | outcome [4] | Potency [5] | max response [9] 9.9% and 9.69% | max response [6] -6.47% | outcome [7]
